Measured values: PubChem BioAssay (Tox21)
Results filed as inconclusive are left out. Active and inactive are the calls of the source. Calls follow the shape of the dose curve; as a rule, active = well fitted cell-killing curve with a large enough effect in the repeat runs; inconclusive = weak or mixed curves, or effect the other way; inactive = flat fitted curve, though single readings scatter. Where a SMILES comes first, the peptide text is derived from it. [ ]: non-standard residue; d: D form. pGlu = O=C1CC[C@@H](C(=O)O)N1

experiment: qHTS RealTime-Glo MT Cell Viability Assay in HEK293 cells - 8 hour (AID 1224887); conditions: RealTime-Glo luminescence; series mostly up to 76.8 µM; activity change, negative = cytotoxicity: at the top concentration; also: nearly all actives have a fitted effect of over 50% in size; as to activity change, negative = cytotoxicity: top concentration of the series differs between compounds
Text: U.S. Tox21 Program National Center for Advancing Translational Sciences [NCATS] NIH Chemical Genomics Center [NCGC] U.S. Environmental Protection Agency [EPA] National Institutes of Environmental Health Sciences [NIEHS] National Toxicology Program [NTP] U.S. Food and Drug Administration [FDA] Tox21 Assay Overview: Measure of cell viability is critical in the cell-base assay. Analysis of cell viability is necessary for the characterization of cell responses to cytotoxic drugs and environmental stress. A RealTime-Glo MT Cell Viability Assay to monitor cell viability in real time of continues cell culture during 40 hours of compound treatment was used to screen Tox21 10K library compounds in Hek293 cells. The RealTime-Glo MT Cell Viability Assay is a nonlytic, homogeneous, bioluminescent method to measure cell viability in real time using a simple, plate-based method. The assay involves adding NanoLuc luciferase and a cell-permeant prosubstrate to cells in culture. Viable cells reduce the proprietary prosubstrate to generate a substrate for NanoLuc luciferase. This substrate diffuses from cells into the surrounding culture medium, where it is rapidly used by the NanoLuc Enzyme to produce a luminescent signal. The signal correlates with the number of viable cells, making the assay well suited for cytotoxicity studies.
Tox21 Assay Protocol Summary: The mixture of Hek293 cell suspension and reagents were dispensed at 600cells/6 ul/well in 1536-well tissue culture treated black solid bottom plates using a Multidrop dispenser. After the assay plates were incubated at a 37 C/5% CO2 incubator for 5 hours, 23 nL of compounds dissolved in DMSO, positive and negative controls was transferred to the assay plate by a pintool work station. The plates were incubated at 37 C for 40 hours. The luminescence intensity were measured at 0h, 8h, 16h, 24h, 32h and 40h time points using ViewLux plate reader during compound treatment.
% is scaled to controls: 0 for no effect and ±100 for the full control effect; potency is read from the fitted curve at half-maximal effect.

Structure (SMILES) | activity change, negative = cytotoxicity | Potency
CCOCC(C)O (stereo not given) | 2.12% (inactive) | –
Clc1cc(Cl)cc(Cl)c1 | 1.64% (inactive) | –
CC(C)C(=O)OC(=O)C(C)C | 2.17% (inactive) | –
C=C(C)C(=O)OCCOCCOCCOCCOC(=O)C(=C)C | -5.86% (inactive) | –
CC1(C)[C@@H]2CC[C@@]1(C)[C@H](O)C2 | 3.48% (inactive) | –
C=COC(=O)C(C)(CC)CCC(C)C (stereo not given) | 6.5% (inactive) | –
CCC(C)(CCCC(C)C)OC(C)=O (stereo not given) | -0.583% (inactive) | –
CCCCS(=O)(=O)N[C@@H](Cc1ccc(OCCCCC2CCNCC2)cc1)C(=O)O | 5.91% [at 35.3 µM] (inactive) | –
CC(C)C[C@@H](N)C(=O)O | 7.72% [at 15.8 µM] (inactive) | –
O=C(CO)[C@@H](O)[C@H](O)[C@@H](O)CO | 11.5% [at 35.3 µM] (inactive) | –
[O-][n+]1cccc(CO)c1 | 1.28% [at 35.3 µM] (inactive) | –
C=CCCC(=O)O | 7.65% (inactive) | –
CCCCCCCCN1CCCC1=O | -3.05% (inactive) | –
O=C1c2ccccc2C(=O)c2cc(O)ccc21 | – | 55 µM (active)
C1CCC2(CCCCO2)OC1 | -0.146% (inactive) | –
CCNC(=O)[C@@H]1CCCN1C(=O)[C@H](CCCN=C(N)N)NC(=O)[C@H](CC(C)C)NC(=O)CNC(=O)[C@H](Cc1ccc(O)cc1)NC(=O)[C@H](CO)NC(=O)[C@H](Cc1c[nH]c2ccccc12)NC(=O)[C@H](Cc1cnc[nH]1)NC(=O)[C@@H]1CCC(=O)N1 ([pGlu]HWSYGLRP-NHEt) | 0.379% [at 35.3 µM] (inactive) | –
COCCOCC(OC)OC | 5.17% [at 35.3 µM] (inactive) | –
O=S(=O)(O)c1cccc2ccccc12 | 18.1% (inactive) | –
CCOC(=O)OC(C)OC1=C(C(=O)Nc2ccccn2)N(C)S(=O)(=O)c2ccccc21 (stereo not given) | 0.97% [at 35.3 µM] (inactive) | –
CCCc1nn(C)c2c(=O)[nH]c(-c3cc(S(=O)(=O)N4CCN(C)CC4)ccc3OCC)nc12 | -19.1% [at 35.3 µM] (inactive) | –

Structure (SMILES) | activity change, negative = cytotoxicity | Potency
CC(=O)c1cnccn1 | 15.5% (inactive) | –
CC(C)(N)C#N | 3.92% (inactive) | –
NC(=O)N1c2ccccc2CC(=O)c2ccccc21 | 1.48% [at 35.3 µM] (inactive) | –
CC(CC=O)CC(C)(C)C (stereo not given) | 6.84% (inactive) | –
CCCCN1C=CN(C)C1 | 5.36% [at 15.8 µM] (inactive) | –
NS(=O)(=O)Cc1noc2ccccc12 | 2.12% [at 35.3 µM] (inactive) | –
CC(C)(CCC(=O)O)C(=O)O | 3.19% (inactive) | –
CCCCCCC#CC(=O)OC | -11.3% (inactive) | –
COc1cc(-c2ccc(=O)[nH]n2)ccc1OC(F)F | -0.169% [at 35.3 µM] (inactive) | –
O=C(O)CCCC[P+](c1ccccc1)(c1ccccc1)c1ccccc1 | -10.6% [at 35.3 µM] (inactive) | –
CN(C)C(=O)Oc1cccc([N+](C)(C)C)c1 | 13.3% [at 35.3 µM] (inactive) | –
O=[N+]([O-])c1ccc(/C=N\O)o1 | -1.22% [at 35.3 µM] (inactive) | –
CCOC(=O)c1ccccc1 | 2.65% (inactive) | –
O=S(=O)(O)c1cc(O)c(O)c(S(=O)(=O)O)c1 | 0.327% (inactive) | –
CC1(C)OC[C@@H](COC(=O)CCc2ccc(OC[C@@H](O)CNCCNC(=O)N3CCOCC3)cc2)O1 | 1.94% [at 35.3 µM] (inactive) | –
CCCn1cc[n+](C)c1C | -0.474% (inactive) | –
CN1[C@@H]2CC[C@H]1CC(OC(=O)C(O)c1ccccc1)C2 (stereo not given in full) | 9.17% [at 35.3 µM] (inactive) | –
COc1cc2c(cc1OC)-c1cc3ccc(OC)c(OC)c3c[n+]1CC2 | -23.2% (inactive) | –
CCCCOCCOC(=O)COc1cc(Cl)c(Cl)cc1Cl | 19.7% (inactive) | –
CN1CC(=O)N/C1=N/C(=O)Nc1cccc(Cl)c1 | -0.771% [at 35.3 µM] (inactive) | –
